{"source": "the supplement of paper PMC12532568", "note": "Where a name gives a salt, the structure may show the parent alone.", "data": [{"system": "Danio rerio larvae Tg(actc1b:ZsGreen-LC3), 3 dpf", "test": "LC3 puncta relative area vs vehicle, without NH4Cl (log2 fold change); higher = more autophagosomes", "details": "10 µM; treatment time 16 h; NH4Cl: none", "experimental": "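Transgenic Tg(actc1b:ZsGreen-map1lc3) zebrafish larvae (2 dpf) were treated for 16 h with Tocris library compounds at 10 µM (n = 12 larvae per compound). Skeletal-muscle LC3 puncta area relative to body area was measured by high-content confocal imaging before and after 4 h of 100 mM NH4Cl (autophagic flux), normalised to vehicle (DMSO), and reported as log2 fold change.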", "values": [{"compound": "Cc1ccc(OCC(O)C(C)NC(C)C)c2c1CCC2", "note": "(stereo not given) [ICI 118,551 hydrochloride]", "LC3 puncta (log2)": -0.0345}, {"compound": "c1ccc(N2CCN(CCCOc3ccc4c(c3)OCO4)CC2)cc1", "note": "[BP 554 maleate]", "LC3 puncta (log2)": 0.01}, {"compound": "COC(=O)/C=C/c1cc(O)ccc1O", "note": "[Methyl 2,5-dihydroxycinnamate]", "LC3 puncta (log2)": 0.0626}, {"compound": "CC(C)NC[C@H](O)COc1cccc2ccccc12", "note": "[(S)-(-)-Propranolol hydrochloride]", "LC3 puncta (log2)": 0.355}, {"compound": "N[C@@H](C(=O)O)c1ccc(O)c(C(=O)O)c1", "note": "[(R)-3-Carboxy-4-hydroxyphenylglycine]", "LC3 puncta (log2)": 0.211}, {"compound": "O=C(OCCN1CCCCC1)c1c[nH]c2ccccc12", "LC3 puncta (log2)": 0.11}, {"compound": "C/N=C(/NC#N)NCCSCc1csc(NC(=N)N)n1", "note": "[Tiotidine]", "LC3 puncta (log2)": 0.383}, {"compound": "COc1cc2nc(N3CCN(C(=O)c4ccco4)CC3)nc(N)c2cc1OC", "note": "[Prazosin hydrochloride]", "LC3 puncta (log2)": -0.131}, {"compound": "NS(=O)(=O)c1cccc2c1c([N+](=O)[O-])cc1nc(O)c(O)nc12", "LC3 puncta (log2)": 0.286}, {"compound": "CN1CCN(C2=Cc3ccccc3Oc3ccc(Cl)cc32)CC1", "LC3 puncta (log2)": 0.742}, {"compound": "NC(C(=O)O)c1cc(O)cc(O)c1", "note": "(racemic)", "LC3 puncta (log2)": 0.194}, {"compound": "OCCN(CCO)c1nc(N2CCCCC2)c2nc(N(CCO)CCO)nc(N3CCCCC3)c2n1", "note": "[Dipyridamole]", "LC3 puncta (log2)": -0.714}, {"compound": "CC[C@@H]1C(=O)OC[C@@H]1Cc1cncn1C", "note": "[Pilocarpine hydrochloride]", "LC3 puncta (log2)": 0.203}, {"compound": "CCC1(c2ccccc2)C(=O)NCNC1=O", "note": "[Primidone]", "LC3 puncta (log2)": 0.333}, {"compound": "NC(=O)OCC(COC(N)=O)c1ccccc1", "note": "[Felbamate]", "LC3 puncta (log2)": -0.737}, {"compound": "c1ccc(CN(CC2=NCCN2)c2ccccc2)cc1", "note": "[Antazoline hydrochloride]", "LC3 puncta (log2)": 0.664}, {"compound": "CN(C)CCCCSC(=N)N", "LC3 puncta (log2)": 0.222}, {"compound": "CC12CC3CC(C)(C1)CC(N)(C3)C2", "note": "[Memantine hydrochloride]", "LC3 puncta (log2)": 0.145}, {"compound": "CC(C)[N+]1(C)[C@@H]2CC[C@H]1C[C@@H](OC(=O)C(CO)c1ccccc1)C2", "note": "(stereo not given in full) [Ipratropium bromide]", "LC3 puncta (log2)": -0.65}, {"compound": "CC(C)(C)NC[C@H](O)COc1nsnc1N1CCOCC1", "note": "[(S)-Timolol maleate]", "LC3 puncta (log2)": 0.305}, {"compound": "O=C(O)c1cc(=O)c2ccccc2[nH]1", "note": "[Kynurenic acid]", "LC3 puncta (log2)": 0.00327}, {"compound": "NC(=O)Nc1sc(-c2ccc(F)cc2)cc1C(N)=O", "LC3 puncta (log2)": 0.302}, {"compound": "CC(Cc1ccc(O)c(O)c1)(NN)C(=O)O", "note": "[(S)-(-)-Carbidopa]", "LC3 puncta (log2)": 0.0108}, {"compound": "O=C1CN(/N=C/c2ccc(-c3ccc([N+](=O)[O-])cc3)o2)C(=O)N1", "note": "[Dantrolene, sodium salt]", "LC3 puncta (log2)": 0.18}, {"compound": "O=C(O)C=C1CCCc2ccccc2C1O", "note": "(stereo not given)", "LC3 puncta (log2)": 0.299}, {"compound": "CC(CCc1ccc(O)cc1)NCCc1ccc(O)c(O)c1", "note": "(stereo not given) [Dobutamine hydrochloride]", "LC3 puncta (log2)": -0.094}, {"compound": "N[C@H](C(=O)O)c1cc(O)cc(O)c1", "LC3 puncta (log2)": 0.537}, {"compound": "Cc1ccc(/C(=C\\CN2CCCC2)c2ccccn2)cc1", "note": "[trans-Triprolidine hydrochloride]", "LC3 puncta (log2)": -0.298}, {"compound": "NC(N)=Nc1ccc(Cl)cc1", "note": "[4-Chlorophenylguanidine hydrochloride]", "LC3 puncta (log2)": -0.45}, {"compound": "O=C(O)c1cccnc1C(=O)O", "note": "[Quinolinic acid]", "LC3 puncta (log2)": 0.278}, {"compound": "Cc1ccc2c(c1)c1c3n2CCNC3CCC1", "note": "(stereo not given) [Pirlindole mesylate]", "LC3 puncta (log2)": 0.028}, {"compound": "O=S(=O)(c1cccc2cnccc12)N1CCCNCC1", "note": "[Fasudil hydrochloride]", "LC3 puncta (log2)": 0.598}, {"compound": "COc1cc(C(=O)OCCCN2CCCN(CCCOC(=O)c3cc(OC)c(OC)c(OC)c3)CC2)cc(OC)c1OC", "note": "[Dilazep]", "LC3 puncta (log2)": 0.175}, {"compound": "COc1ccc([C@@H]2Sc3ccccc3N(CCN(C)C)C(=O)[C@@H]2OC(C)=O)cc1", "note": "[Diltiazem hydrochloride]", "LC3 puncta (log2)": 0.112}, {"compound": "O=[N+]([O-])c1cc2nc(O)c(O)nc2cc1[N+](=O)[O-]", "LC3 puncta (log2)": 0.0864}, {"compound": "O=C(O)C1=CCNCC1", "note": "[Isoguvacine hydrochloride]", "LC3 puncta (log2)": 0.169}, {"compound": "c1ccc2nc(C3=NCCN3)cnc2c1", "note": "[BU 239 hydrochloride]", "LC3 puncta (log2)": -0.208}, {"compound": "N[C@H](C(=O)O)c1ccc(O)c(C(=O)O)c1", "note": "[(S)-3-Carboxy-4-hydroxyphenylglycine]", "LC3 puncta (log2)": 0.267}, {"compound": "c1cc2c(cc1C1CCCCC1)c1c3n2CCNC3CCC1", "note": "(stereo not given) [Tetrindole mesylate]", "LC3 puncta (log2)": 0.672}, {"compound": "CC(C)(Oc1ccc(Cl)cc1)C(=O)O", "note": "[Clofibric acid]", "LC3 puncta (log2)": 0.448}]}]}
